The record followed here is PubChem BioAssay.

Assay [1] in a line: compounds binding Alexa647 anti-His antibody – biochemical, small-molecule microarray, 635 nm fluorescence, artefact control for SMM control protein annotation, primary screen (AID 1128).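 Also: score merges feature fluorescence with signal-to-noise for each printed compound spot.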 Particulars: higher = more signal.
Assay [2] deals with Human papillomavirus type 1a E7 protein (residues 1-88). In words: HPV1a E7 small-molecule binders, primary screen, biochemical, small-molecule microarray, residues 1-88, 635 nm (AID 1129). The note with it: small-molecule microarray binding, fluorescence 635 nm; higher = more signal.
Assay [3] deals with Focal adhesion kinase 1 (Homo sapiens) (UniProt Q05397). The assay can be described thus: PTK2 protein binding on printed compound slides – biochemical, small-molecule microarray, 635/667 nm fluorescence, BSA, DTT, primary screen (AID 1130).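 Also: composite of spot emission at 667 nm and signal to noise over triplicate slides.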 The note with it: 635 nm fluorescence, higher = more signal.
Sequence of Focal adhesion kinase 1 (Homo sapiens) (Q05397 whole entry, looked up): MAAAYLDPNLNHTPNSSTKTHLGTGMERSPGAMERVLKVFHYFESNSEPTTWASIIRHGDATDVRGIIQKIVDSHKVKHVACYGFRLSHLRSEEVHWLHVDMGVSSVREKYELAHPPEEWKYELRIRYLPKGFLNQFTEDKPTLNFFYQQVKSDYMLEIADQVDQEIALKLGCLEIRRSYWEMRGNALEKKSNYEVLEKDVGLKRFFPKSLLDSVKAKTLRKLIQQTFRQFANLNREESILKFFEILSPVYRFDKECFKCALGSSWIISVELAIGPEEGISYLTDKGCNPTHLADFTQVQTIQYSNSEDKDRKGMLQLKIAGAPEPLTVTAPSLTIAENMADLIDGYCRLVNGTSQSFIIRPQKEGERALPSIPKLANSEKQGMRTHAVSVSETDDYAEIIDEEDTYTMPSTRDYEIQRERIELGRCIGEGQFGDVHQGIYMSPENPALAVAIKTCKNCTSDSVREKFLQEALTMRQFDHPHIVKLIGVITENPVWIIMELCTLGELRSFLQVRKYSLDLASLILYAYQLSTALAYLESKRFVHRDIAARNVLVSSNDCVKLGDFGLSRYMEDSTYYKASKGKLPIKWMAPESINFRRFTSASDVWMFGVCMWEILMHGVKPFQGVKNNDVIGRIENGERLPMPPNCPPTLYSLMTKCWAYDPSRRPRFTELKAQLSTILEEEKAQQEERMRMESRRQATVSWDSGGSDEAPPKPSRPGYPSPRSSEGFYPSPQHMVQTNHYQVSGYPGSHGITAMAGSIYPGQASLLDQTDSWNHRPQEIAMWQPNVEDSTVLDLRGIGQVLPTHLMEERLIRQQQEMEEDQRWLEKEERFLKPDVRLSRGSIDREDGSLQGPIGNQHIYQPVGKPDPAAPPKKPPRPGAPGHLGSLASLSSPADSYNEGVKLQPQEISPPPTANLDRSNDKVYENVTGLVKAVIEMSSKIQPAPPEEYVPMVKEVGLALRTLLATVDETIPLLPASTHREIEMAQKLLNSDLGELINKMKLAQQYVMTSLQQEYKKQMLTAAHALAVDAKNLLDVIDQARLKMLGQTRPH
In assay [4] the test system is Fibrinogen (Alexa647-labelled). In words: Alexa647-fibrinogen binding to printed small molecules – biochemical, small-molecule microarray, 635/667 nm fluorescence, artefact control for SMM control-protein annotation, profiling panel (AID 1131).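 Also: z-score merges 667 nm fluorescence with per-spot signal-to-noise over triplicate slides.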 The note with it: fibrinogen-A647 binding fluorescence, higher = more signal.
Assay [5] concerns the target Follistatin (Homo sapiens) (UniProt P19883). In words: FST protein binding to printed compounds – biochemical, small-molecule microarray, 635/667 nm fluorescence, primary screen (AID 1132). Particulars: 635 nm fluorescence, higher = more signal.
Assay [6] has as its target Fibroblast growth factor 2 (Homo sapiens) (UniProt P09038). The assay can be described thus: basic fibroblast growth factor binding to printed compounds – biochemical, small-molecule microarray, 635/667 nm fluorescence, primary screen (AID 1133). The note with it: FGF2, fluorescence 635/667, higher = more signal.
Assay [7] can be described thus: JC-1 mitochondrial potential readout, lung cancer cells – cell-based, A549, JC-1 fluorescence, basal, 24 h, 100 nL, profiling panel (AID 1138).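 Also: A549 lung adenocarcinoma cells under basal conditions with no added stimulus; test concentration not given here.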 Particulars: higher = more signal.
Another assay has as its system Lefty1. In words: Lefty1 protein binding to printed compounds – biochemical, small-molecule microarray, 635/667 nm fluorescence, primary screen (AID 1139). The note with it: fluorescence 635/667, higher = more signal.
Assay [8] has as its system wheat germ agglutinin (Triticum aestivum), Alexa647-labelled. In words: Alexa647-WGA lectin binding to printed small molecules – biochemical, small-molecule microarray, 635/667 nm fluorescence, artefact control for SMM control-protein annotation, profiling panel (AID 1140).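 Also: score merges 667 nm feature emission with signal to noise over triplicate slides.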 The note with it: WGA-A647 binding, 635 nm fluorescence, higher = more signal.
Assay [9] deals with Luciferin 4-monooxygenase (Photinus pyralis) (UniProt P08659). In words: inhibition of purified Photinus pyralis luciferase – biochemical, luminescence, purified enzyme, 2006 set, primary screen (AID 1141).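 Also: cell-free assay with purified firefly luciferase at 100 ng per well in PBS; test concentration not given here.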 Particulars: purified firefly luciferase, SteadyGlo luminescence, 30 min; higher = more signal, called active from +8 up or from −8 down.
Sequence of Luciferin 4-monooxygenase (Photinus pyralis) (P08659 whole entry, looked up): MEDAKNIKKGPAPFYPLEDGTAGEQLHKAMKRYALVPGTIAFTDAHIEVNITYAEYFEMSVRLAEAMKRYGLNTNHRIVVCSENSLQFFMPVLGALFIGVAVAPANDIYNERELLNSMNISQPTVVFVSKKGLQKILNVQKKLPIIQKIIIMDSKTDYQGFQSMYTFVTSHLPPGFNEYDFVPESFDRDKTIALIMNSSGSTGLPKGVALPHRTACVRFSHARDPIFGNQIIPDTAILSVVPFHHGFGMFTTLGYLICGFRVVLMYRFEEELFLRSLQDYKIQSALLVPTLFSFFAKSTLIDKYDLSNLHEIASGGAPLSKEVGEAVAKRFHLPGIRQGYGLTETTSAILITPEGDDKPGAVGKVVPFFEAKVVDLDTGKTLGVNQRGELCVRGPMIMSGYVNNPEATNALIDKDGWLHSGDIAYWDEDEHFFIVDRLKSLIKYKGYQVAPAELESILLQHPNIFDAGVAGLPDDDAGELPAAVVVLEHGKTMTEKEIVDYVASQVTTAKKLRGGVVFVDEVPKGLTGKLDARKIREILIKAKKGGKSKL
The subject of assay [10] is Wnt5a (protein binding on small-molecule microarray). In words: small molecules binding Wnt5a protein – biophysical, small-molecule microarray, 635/667 nm fluorescence, primary screen (AID 1142).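 Also: fluorescence read at 667 nm with signal to noise per printed feature.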 The note with it: 635 nm fluorescence, higher = more signal.
Assay [11] is described as follows: ATP-based viability of Huh7 replicon cells – cell-based, CellTiter-Glo luminescence, basal, 48 h, cytotoxicity control for HCV replication inhibitor project, primary screen (AID 1143).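 Also: Huh7 hepatoma cells carrying a hepatitis C replication reporter with no stimulus; test concentration not given here.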 Particulars: higher = more signal, called active from +8 up or from −8 down.
Assay [12] is described as follows: Pseudomonas biofilm growth suppression – PAO1 strain, BacTiter-Glo luminescence, LB-PBS, primary screen (AID 1144). Particulars: P. aeruginosa PAO1 biofilm, 12 h, higher = more signal.
Assay [13] in a line: basal CRE-LacZ reporter activity in PC12 – cell-based, unstimulated, primary screen (AID 1145). Particulars: no forskolin, luminescence, 4.5 h, higher = more signal, called active from +8 up or from −8 down.
Assay [14] can be described thus: forskolin-driven CRE-LacZ activity in PC12 – cell-based, CRE-LacZ reporter, forskolin-stimulated, primary screen (AID 1146).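 Also: PC12 cells with 6xCRE LacZ reporter stimulated by forskolin 10 µM; beta-galactosidase reporter signal reflecting CREB driven transcription.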 Particulars: luminescence, 4.5 h, higher = more signal, called active from +8 up or from −8 down.
Assay [15] addresses Streptavidin (Streptomyces avidinii) (UniProt P22629). In words: compounds binding control protein streptavidin – biophysical, small-molecule microarray, 635/667 nm fluorescence, artefact control for SMM compound annotation, primary screen (AID 1147).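 Also: signal reflects streptavidin binding to arrayed compounds as a control protein.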 Particulars: higher = more signal.
Assay [16] is described as follows: probe aInhba binding on compound microarray – biochemical, small-molecule microarray, 635/667 nm fluorescence, primary screen (AID 1148).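 Also: score merges 667nm spot fluorescence with signal-to-noise for antibody binding to printed compounds.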 Particulars: higher = more signal.
Assay [17] concerns the target Torsin-1A (Homo sapiens) (UniProt O14656). The assay can be described thus: TOR1A wild-type binding on microarray – cell lysate, small-molecule microarray, lysate, 635/667 nm, primary screen (AID 1149). The note with it: COS7 hTOR1A-WT lysate, 635 nm fluorescence, higher = more signal.
Assay [18] shares this target. In words: torsin A mutant lysate binding on microarrays – cell lysate, small-molecule microarray, COS7 lysate, 635/667 nm fluorescence, primary screen (AID 1150).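 Also: score pools 667 nm emission and signal to noise measuring lysate protein binding.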 The note with it: COS7 hTOR1A mutant lysate, 635 nm fluorescence, higher = more signal.
The test system of assay [19] is Sonic hedgehog protein (Shh). The assay can be described thus: Sonic hedgehog microarray binding compounds – biochemical, small-molecule microarray, 635/667 nm fluorescence, primary screen (AID 1151).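 Also: Shh protein binding to compounds spotted on small-molecule microarray slides; score combines spot fluorescence intensity with signal-to-noise across triplicate slides.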 Particulars: 635 nm fluorescence, higher = more signal.

Each structure is given as a SMILES string. The source made the active and inactive calls. Unless noted, no rule for the calls is given here.

Sequence of Follistatin (Homo sapiens) (P19883 whole entry, looked up): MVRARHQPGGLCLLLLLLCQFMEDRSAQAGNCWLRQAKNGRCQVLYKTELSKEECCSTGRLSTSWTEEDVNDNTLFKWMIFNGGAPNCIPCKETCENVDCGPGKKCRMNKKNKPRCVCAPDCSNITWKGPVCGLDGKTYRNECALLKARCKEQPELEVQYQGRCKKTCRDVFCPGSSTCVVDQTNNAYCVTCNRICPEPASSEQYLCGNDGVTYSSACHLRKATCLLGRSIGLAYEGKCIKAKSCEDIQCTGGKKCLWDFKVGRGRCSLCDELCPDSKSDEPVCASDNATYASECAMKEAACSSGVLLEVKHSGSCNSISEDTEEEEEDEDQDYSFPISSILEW
Sequence of Streptavidin (Streptomyces avidinii) (P22629 whole entry, looked up): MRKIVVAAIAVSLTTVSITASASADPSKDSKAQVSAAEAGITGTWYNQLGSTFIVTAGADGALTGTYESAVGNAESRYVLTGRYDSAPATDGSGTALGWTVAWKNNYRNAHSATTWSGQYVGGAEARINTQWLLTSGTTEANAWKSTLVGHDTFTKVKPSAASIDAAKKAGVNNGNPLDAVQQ
Sequence of Fibroblast growth factor 2 (Homo sapiens) (P09038 whole entry, looked up): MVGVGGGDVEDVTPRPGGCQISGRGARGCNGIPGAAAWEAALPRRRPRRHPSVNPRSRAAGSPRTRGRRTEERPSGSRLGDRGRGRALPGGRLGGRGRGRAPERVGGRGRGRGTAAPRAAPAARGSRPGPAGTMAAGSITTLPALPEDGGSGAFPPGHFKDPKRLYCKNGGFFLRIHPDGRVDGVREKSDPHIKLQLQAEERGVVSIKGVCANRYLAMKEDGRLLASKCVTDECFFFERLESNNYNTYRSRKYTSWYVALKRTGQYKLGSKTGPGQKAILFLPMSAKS
Sequence of Torsin-1A (Homo sapiens) (O14656 whole entry, looked up): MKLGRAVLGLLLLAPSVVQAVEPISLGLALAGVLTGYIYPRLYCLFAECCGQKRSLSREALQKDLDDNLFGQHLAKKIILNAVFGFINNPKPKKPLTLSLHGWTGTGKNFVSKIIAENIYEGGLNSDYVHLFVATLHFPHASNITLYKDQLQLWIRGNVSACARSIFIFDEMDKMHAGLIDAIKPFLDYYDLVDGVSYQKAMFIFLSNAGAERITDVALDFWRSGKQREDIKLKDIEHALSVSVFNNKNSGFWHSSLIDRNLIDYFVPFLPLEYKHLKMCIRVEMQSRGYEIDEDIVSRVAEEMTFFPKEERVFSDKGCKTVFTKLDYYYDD

With `CC=CC(O)C1C=CC2C(=O)N(c3ccccc3)C(=O)C2N1Nc1ccc(C(C)C)cc1` (stereo not given), the composite z-score in assay [1] was 0.585; in [2], 1.2; in assay [3] it was 0.777; in assay [4] it was 0.831; in assay [5], 1.12; in assay [6], 0.133. Moreover, the composite z-score in the assay with Lefty1 is 0.0518; in assay [8] it was 1.32; in [10] it was 0.288; in assay [15], 1.24; in assay [16], 0.143; with Torsin-1A (Homo sapiens) [17] it was -0.173. In addition, the composite z-score is 0.55 in the assay with Torsin-1A (Homo sapiens) [18] and -0.0469 in assay [19]. Further, the z-score in assay [7] is -0.723; in assay [9] it was -0.959 (inactive); in assay [11] it was 0.0547 (inactive); in assay [12] it was -0.302 (inactive); in assay [13], 0.0501 (inactive); in [14] it was 0.133 (inactive).

Regarding `C=CCNC(=O)[C@@H]1[C@H]2C(=O)O[C@H](c3ccccc3)[C@H](c3ccccc3)N2[C@H](c2ccc(OCCO)cc2)[C@@]12C(=O)Nc1ccccc12`, the composite z-score was found to be 0.797 in [1]; 1.22 in assay [2]; 0.102 in assay [3]; 0.934 in assay [4]; 1.1 in [5]; 0.516 in [6]. The composite z-score in the assay on Lefty1 is 1.03; in assay [8], 0.496; in [10] it was 0.358; in assay [15], 0.226; in assay [16] it was -0.102; in the assay with Torsin-1A (Homo sapiens) [17], 0.355. Further, the composite z-score is 0.209 in the assay with Torsin-1A (Homo sapiens) [18] and 1.61 in assay [19]. Moreover, the z-score in [7] is 0.253; in assay [9], -8.15 (active); in [11] it was -4.32 (inactive); in [12], -2.23 (inactive); in assay [13], -0.905 (inactive); in assay [14], -1.87 (inactive).

As for `COc1ccc([Si](C)(C)[C@@H]2[C@@H](CCn3cc([C@H](O)c4ccccc4)nn3)O[C@]3(C(=O)N(Cc4ccc(N5C(=O)c6cccc7cccc5c67)cc4)c4ccccc43)[C@H]2C)cc1`, the composite z-score in assay [1] was 0.448; in [2], -0.412; in [3], -0.465; in [4] it was -0.151; in assay [5], -0.7; in assay [6], -0.513. The composite z-score is -0.236 with Lefty1; -0.101 in assay [8]; -0.179 in assay [10]; -0.378 in assay [15]; -0.0762 in [16]; -0.0204 with Torsin-1A (Homo sapiens) [17]. Further, the values for the composite z-score (with Torsin-1A (Homo sapiens) [18]; in assay [19]) were -0.169 and -0.0774, respectively. For the same compound, the z-score was 1.57 in assay [7]; -0.303 (inactive) in assay [9]; -4.7 (inactive) in assay [11]; 0.364 (inactive) in assay [12]; 1.22 (inactive) in assay [13]; -1.68 (inactive) in assay [14].

In the case of `C#CCN(C(/C=C/c1ccccc1)CO)C(C(=O)O)c1ccccc1` (stereo not given), the composite z-score in assay [1] was -0.375; in assay [2], -1.19; in assay [3] it was 0.492; in [4] it was 0.116; in [5] it was -0.523; in assay [6] it was -0.354. Further, the composite z-score was -0.346 with Lefty1; -0.0819 in assay [8]; 0.0265 in assay [10]; 0.18 in assay [15]; 0.0391 in assay [16]; -0.407 with Torsin-1A (Homo sapiens) [17]. The figures for the composite z-score (with Torsin-1A (Homo sapiens) [18]; in assay [19]) were -0.959 and -0.514, respectively. For the same compound, the z-score in [7] was -1.04; in assay [9], -0.104 (inactive); in assay [11] it was -3.59 (inactive); in assay [12], 1.13 (inactive); in assay [13], -0.0487 (inactive); in [14] it was -0.53 (inactive).

As for `COCCOC(=O)N1C(=O)[C@@]2(c3cc(C#CCNC(N)=O)ccc31)[C@H](C(=O)N1CCc3cc(OC)c(OC)cc3C1)[C@H]1C(=O)O[C@H](c3ccccc3)[C@H](c3ccccc3)N1[C@@H]2c1ccc(OCCO)cc1`, the composite z-score in [1] is 0.101; in assay [2], 0.158; in [3], -0.0354; in assay [4], 0.108; in assay [5], 1.3; in assay [6] it was 1.41. Further, the composite z-score in the assay on Lefty1 is 0.881; in [8], 0.385; in [10] it was 0.506; in [15] it was 0.287; in assay [16], -0.418; with Torsin-1A (Homo sapiens) [17], -0.136. Besides, the results for the composite z-score (in the assay with Torsin-1A (Homo sapiens) [18]; in assay [19]) were 0.237 and 1.95, respectively. The z-score in [7] is -1.49; in [9], -0.553 (inactive); in [11] it was -0.352 (inactive); in assay [12], -1.42 (inactive); in assay [13], -1.56 (inactive); in [14], -0.549 (inactive).
